Out of some 56,000 […] screened, about 2,300 (4.1%) were called active. No stated cut-off is given here; in the data, active = GI50 up to about 1.1 µM and inactive = higher. These entries were drawn from the full list. Potency and affinity values are given separately.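 96-well plates; 48 h exposure; 5 concentrations. Endpoints by linear interpolation between flanking doses. Not reached: highest tested concentration assigned. GI50 marks 50% less growth.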

The experiment concerns TK-10. Description: NCI tumour cell line growth inhibition, 48 h.
Turning to “[Bis(aminomethyl)ethylmethylsilane]tetrachloroplatinum(IV), CHEMBL2146192”, the GI50 was 13.1 µM.

Consider “[Bis(aminomethyl)tetramethylenesilane]dichloropaltinum(II), CHEMBL2146205”, for which the GI50 is 32.2 µM. As for “[Bis(aminomethyl)dimethylsilane]tetrachloroplatinum(IV), CHEMBL2146190”, the GI50 turned out to be 9.48 µM. The result for “[Bis(aminomethyl)diethylsilane]tetrachloroplatinum(IV), CHEMBL2146203” reads 13.4 µM; that for “mu-(1,7-nanodiamine-N,N')bis-(cis-aminedichloroplatimum (II)), CHEMBL2146215”, 62.8 µM. Then “[Bis(aminomethyl)pentamethylenesilane]tetrachloropaltinum(IV), CHEMBL2146204”, with 17.1 µM; and “[Bis(aminomethyl)dimethylsilane]dichloroplatinum (II), CHEMBL2146201”, with 24.6 µM; and “cis-Bis[[(trimethylsilyl)methyl]amino]tetrachloroplatinum(IV), CHEMBL2146191”, with 13.2 µM. With CISPLATIN, CHEMBL11359, the GI50 worked out at 6.64 µM.

“[Bis(aminomethyl)tetramethylenesilane]tetrachloropaltinum(IV), CHEMBL2146189” displayed a GI50 of 9.91 µM. In turn, “[Bis(aminomethyl)pentamethylenesilane]dichloropaltinum(II), CHEMBL2146202” displayed a GI50 of 12.7 µM.
